Bioassay records (PubChem)
Hits are enriched below; roughly 6.2% of the tested compounds scored in any of these assays.
HCMV inh: qHTS Assay for inhibitors of the human cytomegalovirus (HCMV); HFF cells, HCMV-luciferase reporter, 72 h; hits give low values; activity change, negative = inhibition, % at 57.5 µM; hit rate 4.5% among 410,000; AID 1259415, 2018; in the data active = activity change below about -60%; inconclusive = no clear call, values can overlap the other calls; inactive = above about -39%
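Luciferase read-out from HCMV-luciferase-infected HFFs (MOI 1 PFU/cell) 72 h post infection at 37C; compounds added after 16 h cell attachment; activity normalized between buffer-only basal and Salinomycin (10uM) inhibitor controls.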
LASV entry inh: qHTS for Inhibitors of binding or entry into cells for Lassa Virus | Lassa virus pseudotype entry inhibition, cell reporter | Potency, µM (titrated, usually from 37.9 µM), for inactives: at the highest dose activity change, negative = inhibition, hits mostly inhibitors | hit rate 1.2% among 300,000 | AID 540256, 2011; calls by dose curve; tested in HEK293 cells; note: potency is the fitted concentration of half-maximal effect; nearly all actives have a fitted effect of over 50% in size
FMDV inh: High Throughput Screening for Foot and Mouth Disease Virus Antivirals. Potency, µM (doses to about 57.9 µM), for the others: at the top dose activity change, negative = inhibition, hits mostly inhibitors. hit rate 1.2% among 410,000. FMDV antiviral cell-based qHTS; calls by dose curve; tested in HEK293T cells; note: read-out not given here; potency is the fitted concentration of half-maximal effect; nearly all actives have a fitted effect of over 45% in size
MARV entry inh: qHTS for inhibitors of binding or entry into cells for Marburg Virus; Marburg virus pseudotyped entry inhibition, cell reporter; Potency, µM (series often up to 37.8 µM), for the others: at the top dose activity change, negative = inhibition, hits mostly inhibitors; hit rate 1.8% among 300,000; AID 540276, 2011; calls by dose curve; tested in HEK293 cells; note: potency is the fitted concentration of half-maximal effect
Active calls of the source: *; ? = inconclusive; nt = not tested or not shown; + = active, no number; [ ] = dose if it differs, or a comment. % is set by controls: 0 for no effect and ±100 for the full control effect.

SMILES	HCMV inh	LASV entry inh	FMDV inh	MARV entry inh
Cc1ccc2nc(N(CCCN(C)C)C(=O)c3ccc4c(c3)CCCC4)sc2c1	-77*	?	?	?
Cn1c(=O)c2c3c(sc2n2c(SCC(N)=O)nnc12)C[C@H](C(C)(C)C)CC3	nt	nt	nt	-1%
CCn1ncc(C2=NOC(C(=O)NCc3ccccc3)C2)c1C (stereo not given)	-60*	-22%	-25%	?
Cc1nc2c(-c3ccc(F)cc3)c(C)nn2c(C)c1CCC(=O)NCc1ccc(Cl)cc1	-3	-18%[46.1 µM]	?	-2%[46.1 µM]
C/C(CS(=O)(=O)c1ccc(Cl)c(Cl)c1)=N/NC(N)=S	-70*	-14%	7%	7%[46.1 µM]
COC(=O)/C=C1/SC(=NC(=O)c2ccc(F)cc2)NC1=O	24	-13%	40µM*	14%[46.1 µM]
CN(C)S(=O)(=O)c1ccc(C(=O)Nc2nc(-c3ccccc3)c(C(=O)c3ccccc3)s2)cc1	-1	-4%	?	6%
COC(=O)C1=CN(Cc2ccccc2)C=C(C(=O)OC)C1c1cc(F)ccc1F	-23	7.1µM*	-20%	-36%
O=C(NCC1(c2ccccc2)CCCC1)C(=O)Nc1cccc(C(F)(F)F)c1	24	4%[46.1 µM]	-22%	30%[46.1 µM]
CCOC(=O)Cc1ccc(NC(=O)c2cccc([N+](=O)[O-])c2)cc1	-60*	nt	29%	nt
Cc1ccc(-c2[nH]nc(N)c2N=Nc2cccc(Cl)c2C)cc1	-28	?	?	20µM*
COc1cc(N/N=C(\C)c2ccc(O)c(C)c2)nc(-c2ccccc2)n1	-90*	?	2%	?
CCC(C)[C@H](NC(=O)OC(C)(C)C)C(=O)N/N=C/C1=Cc2ccccc2OC1 (stereo not given in full)	?	?	12%	?
CCCc1c(-c2cccc(F)c2)ncn1CCc1ccccc1OC	-74*	nt	?	nt
COc1ccc(-c2nc3cc(C(C)C)ccc3o2)cc1NC(=O)c1ccc(C)c(Cl)c1	10	26%[46.1 µM]	-12%	?
COc1ccc(-c2nn3ncccc3c2-c2ccnc(Nc3ccc4c(c3)OCCO4)n2)cc1	nt	16µM*	nt	nt
CSC(=S)NN=C(C)c1cccc(C)n1	-80*	?	5%	5µM*
O=C(Cn1c(=O)n(-c2ccccc2Cl)c(=O)c2sc3ccccc3c21)N1CCCC1	-4	3%[46.1 µM]	-10%	-5%[46.1 µM]
CC(=O)Nc1cccc(-c2ccnc3c2CC(C)(C(=O)Nc2cccc(Oc4ccccc4)c2)O3)c1 (stereo not given)	-27	nt	-20%	nt
CC(C)n1ncc2c(C(=O)N3CCN(c4ccc(F)cc4)CC3)cc(-c3ccccc3)nc21	-70*	nt	7%	nt
COc1ccc(Nc2cc(C)nc3ccc(OC)cc23)cc1	?	?	-1%	?
S=C(Nc1ccccc1Cl)NC1CCN(Cc2ccccc2)CC1	-34	-17%	0%	?
O=C(Nc1cccc2ncccc12)c1cccc(Br)c1	-13	-6%[46.1 µM]	-17%	-27%[46.1 µM]
NCCCn1c(C(=O)c2cc(Cl)c(N)c(Cl)c2)c2ccc([N+](=O)[O-])cc2[n+]1[O-]	-67*	nt	-14%	nt
Cc1ccc(S(=O)(=O)N2CCN(C(=O)CCN3C(=O)c4ccccc4C3=O)CC2)cc1C	-62*	-12%	-27%	?
SMILES	HCMV inh	LASV entry inh	FMDV inh	MARV entry inh
Cc1ccc2c(c1)nnn2C1CCN(S(C)(=O)=O)CC1	15	-7%	22%	3%[46.1 µM]
CC(C)C[C@H]1CNC(=S)N1CC1CCCN1C[C@H](Cc1ccc(O)cc1)N1C[C@H](Cc2ccccc2)N(CC2CCCCCC2)C1=S (stereo not given in full)	-20	nt	-8%	nt
COc1ccccc1N(C)S(=O)(=O)c1ccc(C(=O)O)cc1	?	4%[46.1 µM]	31%	19%[46.1 µM]
O=C(/C=C/c1ccccn1)NCC1Cc2cccc(-c3ncccn3)c2O1 (stereo not given)	nt	nt	-13%	nt
COc1cc(/C=C2\SC(=S)NC2=O)ccc1OS(=O)(=O)c1ccccc1	nt	-1%	nt	-19%
CC(C)C(=O)N1CCN(c2ccccc2NC(=O)COc2ccc(C3CCCCC3)cc2)CC1	nt	-12%	?	7.9µM*
Cc1ccc(S(=O)(=O)N2CCN(CCNC(=O)C(=O)Nc3ccc(F)cc3)CC2)cc1	-67*	1%	3%	?
Cc1ccc(C(=O)Nc2ccccc2C(=O)O)cc1S(=O)(=O)NCc1ccccc1	-10	nt	58%	nt
C[C@H]1[C@@H](NS(=O)(=O)c2ccc(F)cc2)CC[C@@]23CCCN2C(=O)CCC[C@@H]13	16	nt	nt	nt
Oc1cccc(C2c3[nH]c4ccccc4c3CCN2Cc2ccc3c(c2)CCO3)c1 (stereo not given)	-21	?	-26%	3.2µM*
COc1ccccc1-c1nnc2n1N=C(C(C)(C)C)CS2	9	-1%	-17%	-19%
O=c1cc(-c2ccccc2F)[nH]c2cc3c(cc12)OCO3	nt	9%	nt	16%
COc1cccc(CN2CCCC(c3nc(C)ncc3-c3ccc(F)cc3)C2)c1OC (stereo not given)	nt	nt	-10%	nt
O=C(NCCN1CCOCC1)c1ccc2c(c1)N(Cc1ccccc1)C(=O)c1ccccc1S2	+	nt	-2%	nt
Cc1ccc(C)c(NC(=O)c2cc(S(=O)(=O)NCCC3=CCCCC3)ccc2F)c1	-34	-22%[46.1 µM]	13%	nt
COc1c(F)c(F)cc2c(=O)c(C(=O)O)cn(C3CC3)c12	-61*	17%	2%	?
C=C[C@@H]1c2c(F)cccc2N(S(=O)(=O)c2ccc(C)cc2)[C@H](c2ccc(OC(C)=O)cc2)C1(C#N)C#N	-32	nt	-20%	nt
O=C(c1cccc(S(=O)(=O)N2CCCCC2)c1)N1CCc2ccccc21	-72*	6%	4%	?
Cc1nc2sccn2c(=O)c1S(=O)(=O)N1CCN(c2ccc(F)cc2)CC1	8	2%[46.1 µM]	-8%	nt
COc1ccc(-c2c(C(=O)c3ccc(Br)cc3)[nH]c(N)c2C(=O)NCCc2c[nH]c3ccccc23)cc1OC	67	nt	nt	nt
COCCN1CCN(C(=O)c2cnn(-c3nccc(-c4cc5ccccc5o4)n3)c2C2CC2)CC1	nt	nt	-1%	nt
Nc1nonc1-n1nnc(C(=O)N/N=C/c2cccc(Cl)c2)c1-c1ccc2c(c1)OCO2	+	7%[46.1 µM]	-15%	1%[46.1 µM]
O=[N+]([O-])c1ccc(N2CCOCC2)cc1O	10	-2%[46.1 µM]	5%	-1%[46.1 µM]
O=C(OC(C(=O)Nc1ccc([N+](=O)[O-])cc1Br)c1ccccc1)c1ccccc1 (stereo not given)	-33	-2%	19%	3.5µM*
c1nc(N2CCCCC2)c2[nH]cnc2n1	-71*	-5%	5%	?
CCN(CC)CCNC(=O)CSc1c2c(nc3cc(Cl)ccc13)CCCC2	-99*	nt	?	nt
O=S(=O)(c1ccccc1)c1c2c(cc3ccc(Cl)cc13)CCC2	-4	nt	nt	nt
COc1ccc(C2CC(c3ccc(F)cc3)=NN2c2ccccc2)cc1OC (stereo not given)	77	?	31%	3%
